Entries with a potency or affinity are not part of this list. Active and inactive are the calls of the source.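 Rule for the calls: active = compounds lowering HDL dye uptake whose fitted half-effect dose is at most twice the top valid dose; inconclusive = flat curve with moderate signal loss, or poor fit; inactive = the rest.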
Molecular target: Scavenger receptor class B member 1 (Mus musculus) (UniProt Q61009)
Assay: mouse SR-BI DiI-HDL transfer blockers – ldlA[mSR-BI] CHO cells, fluorescence plate reader, dry powder, set 9, dose response (AID 623880)
Conditions: DiI-HDL uptake fluorescence, 3 h; series mostly up to 35 µM

Sequence of Scavenger receptor class B member 1 (Mus musculus) (Q61009 whole entry, looked up): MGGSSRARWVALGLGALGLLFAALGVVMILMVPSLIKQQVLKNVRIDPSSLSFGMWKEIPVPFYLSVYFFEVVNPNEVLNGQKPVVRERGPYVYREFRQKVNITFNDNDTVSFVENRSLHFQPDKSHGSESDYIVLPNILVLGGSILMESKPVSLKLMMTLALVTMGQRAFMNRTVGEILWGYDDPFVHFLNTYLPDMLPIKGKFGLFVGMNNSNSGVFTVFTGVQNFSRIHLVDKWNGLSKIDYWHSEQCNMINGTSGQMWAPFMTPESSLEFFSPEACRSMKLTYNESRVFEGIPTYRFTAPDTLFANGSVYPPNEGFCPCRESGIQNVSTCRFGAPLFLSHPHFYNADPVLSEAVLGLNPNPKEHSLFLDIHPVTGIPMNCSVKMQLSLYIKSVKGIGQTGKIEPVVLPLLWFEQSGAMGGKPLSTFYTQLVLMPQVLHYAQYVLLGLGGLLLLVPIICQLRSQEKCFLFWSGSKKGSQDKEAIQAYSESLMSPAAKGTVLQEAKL

Cc1ccc(OCc2cc(C(=O)N3CCCC(O)C3)no2)cn1 (stereo unspecified)
outcome: inactive

— PubChem BioAssay AID623880 (Broad Institute, 2012)
